Measured values taken from PubChem BioAssay AID778 (Sanford-Burnham Center for Chemical Genomics, 2007).
The campaign covered roughly 96,000 compounds. About 20,000 (21%) were called active.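 The calls were made as follows: active = CYP2C19 inhibition above a set limit at 5 µM in the primary screen (cut at about 50% in these data); inactive = the rest.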 These entries were drawn from the full list.

biological target: Cytochrome P450 2C19 (Homo sapiens) (UniProt P33261); assay: blockers of cytochrome P450 2C19 activity – biochemical, luminescence, ADME assay, primary screen (AID 778); conditions: CYP2C19 Supersomes, luciferin-H EGE luminescence, 30 min; at 5 µM; hits give high values;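 also: plate controls were negative control wells for no effect and 2.5 mM tranylcypromine positive control for full effect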
Sequence (P33261 whole entry, looked up): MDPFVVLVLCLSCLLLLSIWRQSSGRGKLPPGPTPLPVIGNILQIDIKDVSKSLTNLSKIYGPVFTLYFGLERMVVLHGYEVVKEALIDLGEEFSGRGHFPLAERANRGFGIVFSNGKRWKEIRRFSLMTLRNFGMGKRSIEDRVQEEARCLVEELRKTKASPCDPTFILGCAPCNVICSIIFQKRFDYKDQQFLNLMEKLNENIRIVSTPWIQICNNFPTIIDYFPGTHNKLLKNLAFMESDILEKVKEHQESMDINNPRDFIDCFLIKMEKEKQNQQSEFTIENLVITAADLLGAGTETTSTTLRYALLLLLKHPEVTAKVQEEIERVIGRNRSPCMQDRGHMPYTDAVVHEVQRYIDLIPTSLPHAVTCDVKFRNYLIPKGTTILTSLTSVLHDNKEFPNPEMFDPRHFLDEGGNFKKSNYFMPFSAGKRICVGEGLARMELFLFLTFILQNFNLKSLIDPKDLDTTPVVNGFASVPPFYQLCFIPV

inhibition, active:
Cc1nnc(SCC(=O)NCCOc2ccc(Cl)cc2)n1-c1ccccc1 95.6%
CCOc1ccc(C(C)C)cc1S(=O)(=O)n1nc(C)cc1C 73.6%
O=C(Nc1ccc(Oc2ccccc2)cc1)c1ccco1 59.9%
O=C(/C=C/c1ccc(Cl)cc1Cl)c1cccnc1 62.6%
COc1ccc(OC)c(C(=O)c2coc3ccc(OC)cc23)c1 89.7%
Cc1ccccc1CSCC(=O)NC(=O)NC(C)(C)C 56%
Cc1cc2c(=O)n(C)c(SCC(=O)c3cc4ccccc4o3)nc2s1 85.9%
COC(=O)CN(C(=S)Nc1ccc(Cl)cc1)C1CC(=O)N(c2ccc(OC)cc2)C1=O (stereo unspecified) 69.3%
COc1ccccc1N1CC(O)=C(c2nc3ccccc3s2)C1=N 50.8%
Cn1c(-c2ccco2)nc2cc3ccccc3cc21 53.3%
CCCOc1cccc(C(=O)Nc2nnn(CCC)n2)c1 57.8%
Cc1cccc(N2CCN(C(=O)c3cnn4c(C(F)F)cc(-c5ccccc5)nc34)CC2)c1C 51%
Cc1cccc(NC(=O)CN2CCCN(S(=O)(=O)c3ccc(Br)s3)CC2)c1 67.4%
CC(Oc1ccc2ccccc2c1)C(=O)NNC(=S)NC(=O)c1ccco1 (stereo unspecified) 56.8%

inhibition, inactive:
COC(=O)[C@H](C(C)C)n1c(C)c(C(C)=O)c(C(C)=O)c1C 6.6%
COc1ccc(C(CC(=O)O)NC(=O)Cc2ccccc2)cc1 (stereo unspecified) -9.7%
CC(C)OCCCNc1ncnc2c1[nH]c1ccc(F)cc12 31.8%
CCOC(=O)N1CCC(NC(=O)Cc2cn(C)c3ccccc23)CC1 -8.8%
CC1(c2ccccc2Cl)NC(=O)N(CC(=O)NC(=O)NCc2ccco2)C1=O (stereo unspecified) 22.5%
CCOc1cc(N2CCOCC2)c(OCC)cc1NC(=O)COc1cccc2cccnc12 3.8%
Cc1ccc(O)c(CNc2nc3ccccc3n2C)c1 39.6%
Cc1nc2cc(-c3ccc(F)cc3)nn2c(N2CCOCC2)c1C 5.1%
O=C(CC(Cc1ccccc1)C(=O)O)NCCc1ccc2c(c1)OCO2 (stereo unspecified) 4%
Cc1cccc(N2C(=O)SC(N(CC(=O)O)c3cccc(C)c3)C2=O)c1 (stereo unspecified) 1.5%
Cc1ccc(C(=O)N/N=C/c2sc(=O)n(Cc3cccc(C(=O)O)c3)c2Cl)cc1 22.8%
C=CCn1c(-c2ccc3[nH]c(C)c(C)c3c2)n[nH]c1=S 29.1%
COc1ccc(-c2nn(C)c(=O)c3ccccc23)cc1NC(=O)COc1ccccc1 25.6%
O=C(O)CCC(=O)NCc1ccc2[nH]c3c(c2c1)CCCC3 -16.4%
CCN(CC)C(=O)CSc1nnc(-c2cnccn2)n1-c1ccc(C)cc1 -1.8%
CC1Cc2ccccc2N1C(=O)CSc1nnc(-c2ccc(S(=O)(=O)N3CCCCC3)cc2)o1 (stereo unspecified) 12.5%
CCOc1ccccc1NC(=O)Nc1cc(OC)ccc1OC 1.1%
O=C(CN1CCOCC1)Nc1ccc(NC(=O)CN2CCOCC2)c(Cl)c1 -2.2%
Cn1c(=NC(=O)CSCC(=O)N2CCOCC2)sc2ccccc21 46.6%
O=C1c2cccc3cc(Br)cc(c23)C(=O)N1Nc1ccccc1 29.2%
CCN(CC)S(=O)(=O)c1cccc(C(=O)NCC(=O)OCC(=O)NCc2ccccc2)c1 29.7%
Cc1cc(C)c(S(=O)(=O)N2C=CC(C(F)(F)F)=NCC2)c(C)c1 19%
CC(C)(C)NC(=O)CN(Cc1cccs1)C(=O)CNS(=O)(=O)c1ccccc1 4.4%
O=C(O)C1CC=CCC1C(=O)NCCc1ccccc1 (stereo unspecified) -8.8%
CC(C)(C)n1nc2c(c1NC(=O)c1ccc(S(=O)(=O)N3CCCC3)cc1)CS(=O)C2 (stereo unspecified) 10.7%
Cc1cc(Nc2ccccc2)nc(N)n1 -8.2%
c1ccc(-n2nnnc2N2CCOCC2)cc1 33.5%
Cc1nn(-c2ccccc2)c2[nH]c(C(F)(F)F)cc(=O)c12 -2.2%
Cc1nnc(C)n1/N=C/c1ccc(C(C)C)cc1 10.5%
O=C(Nc1nc2ccc(S(=O)(=O)N3CCCC3)cc2s1)C1CCCO1 (stereo unspecified) -2.2%
N#Cc1ccc(C(c2nnnn2CCc2ccccc2)N2CCCCCC2)cc1 (stereo unspecified) 20.5%
COc1cc(=O)[nH]c(=O)n1C(=O)Cc1ccccc1 5.6%
CCOC(=O)CN1C(=O)C(O)(CC(=O)c2ccccn2)c2ccccc21 (stereo unspecified) 6.5%
CNC(=O)n1ccc(C(=O)N2CCCCC2)n1 -16.6%
CC1(C)CC(=O)C=C(NCc2ccncc2)C1 31.5%
CCN(CC)S(=O)(=O)c1ccc2nc(COC(=O)c3n[nH]c4ccccc34)[nH]c2c1 9.5%
Cc1cc(C)n2nc(C(=O)NC(C)(C)C)nc2n1 -2.8%
CCNc1nc(NCC)nc(N(C)n2cnnc2)n1 -6%
CC(C)CNS(=O)(=O)c1ccc(OCC(=O)Nc2ccc3c(c2)OCO3)c(Cl)c1 -1%
Cc1cc2nc(C)n(CCCNC(=O)Nc3ccccc3)c2cc1C 20.3%
CCCc1cc(=O)oc2c(C)c(O)c(CN3CCCCC3)cc12 44.5%
CCN(Cc1cc2cc(C)ccc2[nH]c1=O)S(=O)(=O)c1ccccc1 31.8%
COc1ccccc1CNC(=O)C1CCN(c2nc3ccccc3o2)CC1 3.5%
COc1ccc(N(CC(=O)NC2CCCCC2)S(=O)(=O)c2c(C)[nH]c(=O)[nH]c2=O)cc1 11.3%
CCOC(=O)C(=CNc1cccc(C)n1)C(=O)OCC 8.8%
CN1CCN(S(=O)(=O)c2ccc(N3CCN(S(=O)(=O)c4cccs4)CC3)nc2)CC1 -25.5%
CCOc1cc(-c2cc(-c3ccc(OC)cc3)nc(N)c2C#N)ccc1O 19.9%
COc1cccc(N(CC(=O)N2CCc3ccccc3C2)S(C)(=O)=O)c1 31.3%
CCCC1NC(=O)NC(C)=C1C(=O)OCC (stereo unspecified) 17%
COc1ccc(NC(=O)/C(Cl)=C(/Cl)S(=O)Cc2ccc(C)cc2)cn1 (stereo unspecified) 33.8%
CCOC(=O)c1nnn(-c2nc(OC)nc(N(C)C)n2)c1-c1ccccc1 27.7%
CN1CCN(c2ccc(NC(=O)COc3ccc(Cl)cc3Cl)cc2)CC1 17.9%
